Several values for one entry are separate records, joined by “and”; a condition that tells them apart may be missing. Equal entries are not always repeated. Inconclusive results are not listed. Entries that show only a call come without a potency. Some compounds were tested as several samples or in several runs, with calls that do not always agree. Activity calls are given as the source filed them. The call rests on the fitted dose curve; in most records, active means well fitted curve in the direction sought with a large enough effect in the repeat runs; inconclusive means weak or mixed curves; inactive means no such curve, though single readings can be large; an effect the other way counts as inactive or inconclusive.
Assays:
[1] = Human pregnane X receptor (PXR) small molecule agonists, qHTS cell viability counter screen (AID 1346977); further: nearly all actives have a fitted effect of over 50% in size; further: potency means the concentration at half of the fitted maximal effect
Method in brief: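 Tox21 qHTS format; PXR-Luc HepG2, 2,000/well, charcoal-stripped FBS 5%. Cpd exposure 24hr. Read: CellTiter-Fluor fluorescence, multiplexed with luciferase.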

[2] = Caspase-3/7 induction in HepG2 cells by small molecules, qHTS assay (AID 1346978); further: nearly all actives have a fitted effect of over 15% in size; further: potency means the concentration at half of the fitted maximal effect
Method in brief: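 Wild-type HepG2 cells (2,000/well) were settled 5 h at 37 C, 5% CO2, then exposed to compounds in DMSO for 17 h. Caspase-3/7 activity was read by luminescence 30 min after adding Caspase-Glo 3/7 reagent at room temperature.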

[3] = Caspase-3/7 induction in CHO-K1 cells by small molecules, qHTS cell viability counter screen (AID 1346979); further: nearly all actives have a fitted effect of over 35% in size; further: potency means the concentration at half of the fitted maximal effect
Method in brief: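 CellTiter-Fluor viability check, qHTS format: wild-type CHO-K1, 16hr compound treatment, 1hr reagent incubation, fluorescence read.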

[4] = Caspase-3/7 induction in CHO-K1 cells by small molecules, qHTS assay (AID 1346980); further: nearly all actives have a fitted effect of over 15% in size
Method in brief: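 Wild-type cells were seeded at 1,500 per well and settled 5 hr at 37 C, 5% CO2, then exposed to DMSO-dissolved compounds for 17 hr. Caspase-Glo 3/7 reagent was added, and luminescence was read after 30min at room temperature.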

[5] = Caspase-3/7 induction in HepG2 cells by small molecules, qHTS cell viability counter screen (AID 1346981); further: nearly all actives have a fitted effect of over 30% in size; further: potency means the concentration at half of the fitted maximal effect
Method in brief: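 In this quantitative HTS counter screen, compounds delivered in DMSO were left on unmodified HepG2 cells for 16 hr at 37 C. Viability was then determined fluorometrically with CellTiter-Fluor, in parallel with caspase-3/7 induction in the same wells.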

[6] = target: Nuclear receptor subfamily 1 group I member 2 (Homo sapiens) (UniProt O75469); experiment: Human pregnane X receptor (PXR) small molecule agonists, qHTS assay (AID 1346982); further: nearly all actives have a fitted effect of over 35% in size; further: potency means the concentration at half of the fitted maximal effect
Sequence of Nuclear receptor subfamily 1 group I member 2 (Homo sapiens) (O75469 whole entry, looked up): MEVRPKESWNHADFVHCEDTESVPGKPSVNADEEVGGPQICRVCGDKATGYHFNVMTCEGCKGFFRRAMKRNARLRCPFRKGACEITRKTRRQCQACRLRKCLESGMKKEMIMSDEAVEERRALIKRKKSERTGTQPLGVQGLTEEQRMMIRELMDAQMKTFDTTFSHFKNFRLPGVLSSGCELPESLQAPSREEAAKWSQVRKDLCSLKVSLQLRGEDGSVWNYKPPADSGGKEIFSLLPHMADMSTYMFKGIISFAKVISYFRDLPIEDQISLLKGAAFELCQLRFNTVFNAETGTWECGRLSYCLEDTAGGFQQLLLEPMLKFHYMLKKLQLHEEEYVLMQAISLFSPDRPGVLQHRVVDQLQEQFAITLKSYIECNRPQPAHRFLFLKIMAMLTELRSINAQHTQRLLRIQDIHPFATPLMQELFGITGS
Method in brief: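 Reporter HepG2 cells expressing PXR-Luc are cultured in charcoal-stripped FBS (5%), treated with compounds for 24 hr at 37 C, and assayed by ONE-Glo luminescence after 30 min at room temperature.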

[7] = target: Cytochrome P450 2D6 (Homo sapiens) (UniProt P10635); experiment: Cytochrome P450 Family 2 Subfamily D Member 6 (CYP2D6) small molecule antagonists: luciferase reporter qHTS assay (AID 1671196); further: nearly all actives have a fitted effect of over 50% in size; further: potency means the concentration at half of the fitted maximal effect
Sequence of Cytochrome P450 2D6 (Homo sapiens) (P10635 whole entry, looked up): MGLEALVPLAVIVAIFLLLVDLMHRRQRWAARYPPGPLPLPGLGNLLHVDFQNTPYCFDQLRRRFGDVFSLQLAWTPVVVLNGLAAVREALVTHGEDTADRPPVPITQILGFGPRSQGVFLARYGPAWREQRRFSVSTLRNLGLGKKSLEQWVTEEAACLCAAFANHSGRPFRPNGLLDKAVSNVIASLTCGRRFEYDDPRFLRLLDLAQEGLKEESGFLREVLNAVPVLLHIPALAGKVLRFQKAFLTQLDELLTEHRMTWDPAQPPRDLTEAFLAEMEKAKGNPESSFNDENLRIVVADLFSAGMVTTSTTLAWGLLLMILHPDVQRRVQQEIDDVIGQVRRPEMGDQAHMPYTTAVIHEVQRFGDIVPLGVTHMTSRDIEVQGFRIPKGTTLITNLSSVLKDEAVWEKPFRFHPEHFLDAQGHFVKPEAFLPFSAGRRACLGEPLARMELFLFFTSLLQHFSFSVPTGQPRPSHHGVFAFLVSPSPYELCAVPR
Method in brief: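 Test chemicals meet CYP2D6 plus proluciferin substrate (10 min, RT); NADPH regenerating solution then drives turnover for 1 h. Detection reagent halts the reaction; luminescence measured after 20 min.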

[8] = target: Cytochrome P450 2C19 (Homo sapiens) (UniProt P33261); experiment: Cytochrome P450 Family 2 Subfamily C Member 19 (CYP2C19) small molecule antagonists: luciferase reporter qHTS assay (AID 1671197); further: nearly all actives have a fitted effect of over 65% in size; further: potency means the concentration at half of the fitted maximal effect
Sequence of Cytochrome P450 2C19 (Homo sapiens) (P33261 whole entry, looked up): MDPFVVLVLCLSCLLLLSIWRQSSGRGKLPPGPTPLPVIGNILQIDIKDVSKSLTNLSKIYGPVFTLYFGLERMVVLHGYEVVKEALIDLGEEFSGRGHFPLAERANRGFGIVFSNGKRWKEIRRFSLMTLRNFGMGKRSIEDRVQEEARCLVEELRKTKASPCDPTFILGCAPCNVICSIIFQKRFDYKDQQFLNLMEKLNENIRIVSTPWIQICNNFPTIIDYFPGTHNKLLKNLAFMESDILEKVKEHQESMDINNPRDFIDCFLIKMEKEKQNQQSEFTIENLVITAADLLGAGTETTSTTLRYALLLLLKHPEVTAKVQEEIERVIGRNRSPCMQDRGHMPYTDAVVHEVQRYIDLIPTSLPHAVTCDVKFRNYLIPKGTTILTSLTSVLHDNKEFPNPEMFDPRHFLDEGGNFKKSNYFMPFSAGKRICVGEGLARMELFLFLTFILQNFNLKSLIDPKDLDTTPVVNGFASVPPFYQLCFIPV
Method in brief: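 First, compounds are pinned into enzyme-substrate mix and held 10 min at room temperature. Second, NADPH regeneration solution is added and plates incubate 1 h at 37C. Third, detection reagent is added and luminescence read after 20 min.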

[9] = target: Cytochrome P450 2C9 (Homo sapiens) (UniProt P11712); experiment: Cytochrome P450 Family 2 Subfamily C Member 9 (CYP2C9) small molecule antagonists: luciferase reporter qHTS assay (AID 1671198); further: nearly all actives have a fitted effect of over 50% in size; further: potency means the concentration at half of the fitted maximal effect
Sequence of Cytochrome P450 2C9 (Homo sapiens) (P11712 whole entry, looked up): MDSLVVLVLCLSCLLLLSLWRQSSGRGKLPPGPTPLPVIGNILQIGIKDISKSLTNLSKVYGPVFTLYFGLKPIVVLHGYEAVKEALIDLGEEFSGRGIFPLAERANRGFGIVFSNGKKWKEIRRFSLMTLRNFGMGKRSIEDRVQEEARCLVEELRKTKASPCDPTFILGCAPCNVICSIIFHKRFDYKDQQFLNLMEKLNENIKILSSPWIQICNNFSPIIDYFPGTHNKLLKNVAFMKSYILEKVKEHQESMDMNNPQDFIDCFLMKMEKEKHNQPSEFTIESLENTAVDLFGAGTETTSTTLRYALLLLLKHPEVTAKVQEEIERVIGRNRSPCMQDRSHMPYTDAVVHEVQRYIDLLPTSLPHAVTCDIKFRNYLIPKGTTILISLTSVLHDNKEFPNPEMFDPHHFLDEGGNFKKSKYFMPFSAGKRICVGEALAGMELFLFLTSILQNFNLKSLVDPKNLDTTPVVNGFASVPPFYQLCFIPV
Method in brief: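 CYP2C9 activity was measured with a P450-Glo proluciferin substrate. Enzyme–substrate mix was held with compound for 10 min at room temperature, then NADPH regeneration solution was added for 1 h at 37C. Luciferin product was read as luminescence.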

[10] = target: Cytochrome P450 1A2 (Homo sapiens) (UniProt P05177); experiment: Cytochrome P450 Family 1 Subfamily A Member 2 (CYP1A2) small molecule antagonists: luciferase reporter qHTS assay (AID 1671199); further: nearly all actives have a fitted effect of over 50% in size; further: potency means the concentration at half of the fitted maximal effect
Sequence of Cytochrome P450 1A2 (Homo sapiens) (P05177 whole entry, looked up): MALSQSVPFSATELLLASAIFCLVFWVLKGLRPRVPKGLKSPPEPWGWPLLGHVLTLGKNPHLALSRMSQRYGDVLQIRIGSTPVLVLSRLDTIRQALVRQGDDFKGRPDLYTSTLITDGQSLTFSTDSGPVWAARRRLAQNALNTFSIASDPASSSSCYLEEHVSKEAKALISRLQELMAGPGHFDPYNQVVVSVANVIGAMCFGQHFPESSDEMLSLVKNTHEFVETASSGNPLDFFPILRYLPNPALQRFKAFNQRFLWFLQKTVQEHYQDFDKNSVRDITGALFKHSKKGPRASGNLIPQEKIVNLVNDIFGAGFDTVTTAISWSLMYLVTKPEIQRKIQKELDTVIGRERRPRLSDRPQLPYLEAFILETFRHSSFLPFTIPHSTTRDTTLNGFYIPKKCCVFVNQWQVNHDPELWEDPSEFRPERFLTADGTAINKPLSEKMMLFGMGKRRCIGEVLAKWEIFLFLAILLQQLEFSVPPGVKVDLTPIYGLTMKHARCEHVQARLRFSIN
Method in brief: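 Steps: enzyme-substrate mix dispensed; test compounds and furafylline control pinned in; 10 min room temperature; NADPH regeneration solution added, 1 h; reaction stopped with luciferin detection reagent; luminescence read after 20 min.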

[11] = target: Voltage-gated inwardly rectifying potassium channel KCNH2 (Homo sapiens) (UniProt Q12809); experiment: Human Ether-a-go-go-Related Gene (hERG) channel small molecule antagonists: fluorescence cell-based qHTS assay (AID 1671200); further: nearly all actives have a fitted effect of over 50% in size; further: potency means the concentration at half of the fitted maximal effect
Sequence of Voltage-gated inwardly rectifying potassium channel KCNH2 (Homo sapiens) (Q12809 whole entry, looked up): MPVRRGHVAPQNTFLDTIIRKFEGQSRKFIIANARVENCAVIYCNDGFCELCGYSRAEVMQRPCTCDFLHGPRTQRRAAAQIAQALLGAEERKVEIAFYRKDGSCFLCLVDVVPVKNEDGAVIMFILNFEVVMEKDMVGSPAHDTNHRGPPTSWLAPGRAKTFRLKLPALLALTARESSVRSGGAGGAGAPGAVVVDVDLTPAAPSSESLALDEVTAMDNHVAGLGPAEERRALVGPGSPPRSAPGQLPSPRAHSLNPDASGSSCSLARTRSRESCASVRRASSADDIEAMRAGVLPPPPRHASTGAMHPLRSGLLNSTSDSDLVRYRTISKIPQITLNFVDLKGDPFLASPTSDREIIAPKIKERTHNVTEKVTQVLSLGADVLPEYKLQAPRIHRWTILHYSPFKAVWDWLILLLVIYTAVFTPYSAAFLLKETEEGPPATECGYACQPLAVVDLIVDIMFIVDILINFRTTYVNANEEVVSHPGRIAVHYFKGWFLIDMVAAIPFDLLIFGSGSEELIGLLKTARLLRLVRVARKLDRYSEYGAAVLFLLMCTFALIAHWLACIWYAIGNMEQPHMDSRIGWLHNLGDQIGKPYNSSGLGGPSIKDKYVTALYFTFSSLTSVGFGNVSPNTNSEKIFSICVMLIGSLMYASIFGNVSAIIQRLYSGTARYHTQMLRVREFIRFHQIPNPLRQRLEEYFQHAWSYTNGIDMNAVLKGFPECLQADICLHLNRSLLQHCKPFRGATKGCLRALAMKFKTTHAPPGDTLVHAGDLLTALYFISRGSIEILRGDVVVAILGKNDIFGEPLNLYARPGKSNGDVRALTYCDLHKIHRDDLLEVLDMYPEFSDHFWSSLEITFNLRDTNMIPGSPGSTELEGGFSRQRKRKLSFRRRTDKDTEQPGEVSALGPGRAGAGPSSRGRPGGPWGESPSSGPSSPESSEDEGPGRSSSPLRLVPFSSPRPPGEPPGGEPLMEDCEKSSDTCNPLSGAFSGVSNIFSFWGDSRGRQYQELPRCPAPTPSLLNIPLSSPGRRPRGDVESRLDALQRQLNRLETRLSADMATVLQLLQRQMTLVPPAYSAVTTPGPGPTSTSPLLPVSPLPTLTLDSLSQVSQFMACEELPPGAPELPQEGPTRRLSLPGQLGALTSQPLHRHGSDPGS
Method in brief: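 Kinetic two-minute fluorescence traces, sampled at 1 s, were collected following thallium stimulus of U2OS cells (1000 per well) that had been cultured overnight at 37 C and loaded with FluxOR II.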

[12] = target: Cytochrome P450 3A4 (Homo sapiens) (UniProt P08684); experiment: Cytochrome P450 Family 3 Subfamily A Member 4 (CYP3A4) small molecule antagonists: luciferase reporter qHTS assay (AID 1671201); further: nearly all actives have a fitted effect of over 50% in size; further: potency means the concentration at half of the fitted maximal effect
Sequence of Cytochrome P450 3A4 (Homo sapiens) (P08684 whole entry, looked up): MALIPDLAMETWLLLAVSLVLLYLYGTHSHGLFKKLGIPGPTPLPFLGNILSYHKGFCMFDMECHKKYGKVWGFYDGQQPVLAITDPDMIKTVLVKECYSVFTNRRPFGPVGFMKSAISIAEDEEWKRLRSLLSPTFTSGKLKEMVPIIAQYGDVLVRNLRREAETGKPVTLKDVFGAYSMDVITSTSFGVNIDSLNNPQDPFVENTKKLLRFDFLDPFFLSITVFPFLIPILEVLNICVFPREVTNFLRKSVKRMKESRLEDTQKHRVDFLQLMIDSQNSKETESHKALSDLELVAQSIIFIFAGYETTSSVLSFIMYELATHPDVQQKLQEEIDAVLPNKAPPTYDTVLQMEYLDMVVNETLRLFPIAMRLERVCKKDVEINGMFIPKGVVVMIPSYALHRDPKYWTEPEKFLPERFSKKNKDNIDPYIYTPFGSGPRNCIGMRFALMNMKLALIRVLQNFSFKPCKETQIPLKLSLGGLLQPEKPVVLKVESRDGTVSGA
Method in brief: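 Proluciferin-to-luciferin conversion by CYP3A4, NADPH-regenerated, 1 h RT; luminescence read as RLU. Ketoconazole as control.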

[13] = target: Nuclear receptor subfamily 1 group I member 2 (Rattus norvegicus) (UniProt Q9R1A7); experiment: Rat pregnane X receptor (rPXR) activation by small molecules, qHTS assay (AID 1346983); details: rPXR luciferase reporter cells, One-Glo luminescence, 24 h; max activation: stronger effect = higher value; further: nearly all actives have a fitted effect of over 20% in size
Sequence of Nuclear receptor subfamily 1 group I member 2 (Rattus norvegicus) (Q9R1A7 whole entry, looked up): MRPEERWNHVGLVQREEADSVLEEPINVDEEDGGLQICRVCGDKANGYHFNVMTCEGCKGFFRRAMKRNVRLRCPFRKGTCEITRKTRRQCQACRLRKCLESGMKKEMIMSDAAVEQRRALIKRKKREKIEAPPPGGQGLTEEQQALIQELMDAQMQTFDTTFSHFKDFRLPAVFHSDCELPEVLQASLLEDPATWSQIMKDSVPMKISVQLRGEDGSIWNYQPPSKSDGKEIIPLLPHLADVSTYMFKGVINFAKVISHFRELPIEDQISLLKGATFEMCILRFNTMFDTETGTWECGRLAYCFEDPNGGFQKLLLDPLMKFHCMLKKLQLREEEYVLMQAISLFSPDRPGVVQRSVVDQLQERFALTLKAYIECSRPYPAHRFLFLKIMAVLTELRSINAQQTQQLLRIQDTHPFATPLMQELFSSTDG
Method in brief: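 Cell-based rPXR luciferase reporter assay, 2,000 cells per well, rested 5hr at 37 C before compound addition in DMSO, then 24 hr at 37 C. One-Glo reagent was added and luminescence read after 30 min at room temperature.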

[14] = target: Nuclear receptor subfamily 1 group I member 2 (Homo sapiens) (UniProt O75469); experiment: CYP3A4 induction through human pregnane X receptor (PXR) by small molecules, qHTS assay (AID 1346984); further: nearly all actives have a fitted effect of over 40% in size
Method in brief: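 Induction measured in HepG2-based DPX-2 cells co-expressing human PXR and a CYP3A4 promoter-driven luciferase. After a 24-hour compound exposure, cells received CYP3A4 luciferin substrate at 3uM final for 3 hours, and light output was then recorded.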

[15] = target: Nuclear receptor subfamily 1 group I member 2 (Homo sapiens) (UniProt O75469); experiment: Human pregnane X receptor (PXR) activation by small molecules, qHTS assay (AID 1346985); further: nearly all actives have a fitted effect of over 40% in size
Method in brief: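 DPX-2 cells (HepG2 co-transfected with a PXR response element and a CYP3A4-promoter luciferase construct) were seeded at 2,000 per well, rested 5 hr at 37C, then exposed to DMSO-dissolved compounds for 24 hr. Activation was read as luciferase luminescence.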

SMILES	Potency [1]	Potency [2]	Potency [3]	Potency [4]	Potency [5]	Potency [6]	Potency [7]	Potency [8]	Potency [9]	Potency [10]	Potency [11]	Potency [12]	max activation [13]	Potency [14]	Potency [15]
Clc1nc(Cl)c(Cl)c(Cl)c1Cl	inactive	inactive	inactive	inactive	inactive	inactive	inactive	31.9 µM (active)	inactive	inactive	inactive	inactive	–	–	–
CC(C)(C)NC(=O)[C@H]1CC[C@H]2[C@@H]3CC[C@H]4NC(=O)C=C[C@]4(C)[C@H]3CC[C@]12C	inactive	inactive	inactive	inactive	inactive	48.6 µM (active)	inactive	–	–	inactive	inactive	inactive	-2.95% (inactive)	inactive	inactive
Cc1[nH]c(=O)c(C#N)cc1-c1ccncc1	inactive	inactive	inactive	inactive	inactive	–	inactive	–	29.1 µM (active)	56.4 µM (active) and inactive	–	inactive	1.02% (inactive)	inactive	inactive
O=C(COc1ccc(Cl)cc1)N1CCN(Cc2ccc3c(c2)OCO3)CC1	inactive	inactive	inactive	inactive	inactive	–	1.59 µM (active) and 2.45 µM (active)	17.8 µM (active) and 17.4 µM (active)	28.3 µM (active) and 13.8 µM (active)	28.3 µM (active) and 17.4 µM (active)	19.5 µM (active) and 8.49 µM (active)	–	0.0978% (inactive)	inactive	inactive
c1ccc(Nc2ccccc2)cc1	inactive	inactive	inactive	inactive	inactive	61.1 µM (active) and inactive	inactive	4.48 µM (active) and 22.4 µM (active)	35.6 µM (active) and 39.9 µM (active)	35.6 µM (active)	inactive	3.17 µM (active) and inactive	–	–	–
COc1ccc(OC)c(C(O)CNC(=O)CN)c1 (stereo unspecified)	inactive	inactive	inactive	inactive	inactive	inactive	inactive	20 µM (active) and 24.5 µM (active)	–	–	inactive	–	1.02% (inactive)	inactive	inactive
CC(=O)Oc1ccccc1C(=O)Nc1ncc([N+](=O)[O-])s1	12.4 µM (active) and 16.8 µM (active)	inactive	12.4 µM (active) and 18.8 µM (active)	inactive	15.7 µM (active) and 21.1 µM (active)	11.1 µM (active) and 2.11 µM (active)	7.25 µM (active) and 7.76 µM (active)	3.63 µM (active) and 2.45 µM (active)	4.57 µM (active) and 2.75 µM (active)	6.46 µM (active) and 7.76 µM (active)	inactive	–	-18.4% (inactive)	inactive	inactive
CCCCC/C=C/C=C/C=O	inactive	inactive	inactive and 61.1 µM (active)	inactive	inactive	inactive and 61.1 µM (active)	inactive and 35.6 µM (active)	31.4 µM (active) and 39.9 µM (active)	35.6 µM (active)	inactive and 71 µM (active)	inactive	inactive and 39.9 µM (active)	–	–	–
COc1cccc2c1C(=O)c1c(O)c3c(c(O)c1C2=O)C[C@@](O)(C(=O)CO)C[C@@H]3O[C@H]1C[C@H](N)[C@H](O)[C@H](C)O1	1.72 µM (active) and 6.68 µM (active)	5.96 µM (active)	9.67 µM (active) and 21.1 µM (active)	inactive	3.85 µM (active) and 11.9 µM (active)	inactive	–	inactive	–	–	inactive	–	-0.0344% (inactive) and 3.76% (inactive)	inactive	inactive
O=C(O)c1ccccc1Nc1cccc(C(F)(F)F)c1	inactive	inactive	inactive	inactive	inactive	30.6 µM (active) and inactive	inactive	inactive	63.3 µM (active)	35.6 µM (active)	inactive	inactive	–	–	–
c1ccc2c(c1)c1cccc3ccc4cccc2c4c31	inactive	inactive	inactive	inactive	inactive	inactive	–	88.8 µM (active) and inactive	inactive	112 nM (active) and 20 nM (active)	inactive	inactive	–	–	–
c1ccncc1	inactive	inactive	inactive	inactive	inactive	inactive	inactive	inactive	inactive	inactive	inactive	inactive	–	–	–
C=C(C)C1CC=C(C)CC1 (stereo unspecified)	inactive	inactive	inactive	inactive	inactive	inactive	inactive	inactive	inactive	inactive	inactive	inactive	-4.17% (inactive)	inactive	inactive
